ClpP mod = qHTS Assay for Activators of ClpP. ATP-dependent Clp protease proteolytic subunit (Bacillus subtilis (strain 168)), P80244. purified B. subtilis ClpP, FRET peptide cleavage, 20 min. Potency, µM (highest dose often 57.5 µM), for inactives: at the top dose activity change, negative = active. actives 1.9% (n = 340,000); active means well fitted falling curve with a large enough effect; inconclusive means small, poorly fitted or top-dose-only effect; inactive means no such curve, though single readings can be large or run the other way; further: potency means the concentration at half of the fitted maximal effect; the source files actives as falling curves though it sought activators and does not explain the sign; nearly all actives have a fitted effect of over 65% in size
Target sequence (P80244 whole entry, looked up): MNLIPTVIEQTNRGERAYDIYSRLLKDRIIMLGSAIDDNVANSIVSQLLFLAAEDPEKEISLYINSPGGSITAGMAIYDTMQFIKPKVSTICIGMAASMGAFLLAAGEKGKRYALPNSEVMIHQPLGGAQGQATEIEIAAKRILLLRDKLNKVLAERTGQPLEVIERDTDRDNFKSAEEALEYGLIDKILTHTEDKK
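FRET quenching reversal measured ClpP activation: 10 microg/mL B. subtilis ClpP at pH 8 with the FRET-FV decapeptide, read at 430 nm after 320 nm excitation. The 20-min minus 0-min signal was scaled between DMSO/no-enzyme wells and ADEP (5.8 microM final).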
B2AR arrestin = agonists driving beta-arrestin recruitment to human beta2-adrenergic receptor; P07550; beta-arrestin recruitment to beta2AR, cell-based reporter; Potency, µM (titrated, usually from 46.1 µM), inactives show at the highest dose activation, actives largely listed as activators; actives 0.02% (n = 330,000); AID 492947;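 further: potency means the concentration at half of the fitted maximal effect; 0% = DMSO controls and full agonism = EC100 isoproterenol or metaproterenol; nearly all actives have a fitted effect of over 65% in size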
Target sequence (P07550 whole entry, looked up): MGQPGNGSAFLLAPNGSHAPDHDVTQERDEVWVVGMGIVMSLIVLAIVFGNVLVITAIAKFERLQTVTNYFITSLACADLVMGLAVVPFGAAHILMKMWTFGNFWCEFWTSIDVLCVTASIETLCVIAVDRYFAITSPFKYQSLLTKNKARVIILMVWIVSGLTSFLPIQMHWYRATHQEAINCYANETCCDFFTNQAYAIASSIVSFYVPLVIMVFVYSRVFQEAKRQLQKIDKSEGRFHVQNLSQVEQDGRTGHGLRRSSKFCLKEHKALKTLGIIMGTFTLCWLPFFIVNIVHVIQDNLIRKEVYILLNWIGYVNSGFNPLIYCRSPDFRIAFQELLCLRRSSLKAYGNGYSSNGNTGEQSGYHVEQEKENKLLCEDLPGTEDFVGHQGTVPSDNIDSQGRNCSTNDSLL
p53 reactivation = re-activators of mutant p53 | H1299 p53-A138V BP100-luciferase reporter, luminescence, 24 h | Potency, µM (titrated, usually from 92.2 µM), for the others: top-dose activity change, positive = activation, most hits filed as activators | actives 0.063% (n = 320,000); further: potency means the concentration at half of the fitted maximal effect; % of control where 0% means no effect; nearly all actives have a fitted effect of over 45% in size
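p53-null H1299 cells stably carrying temperature-sensitive p53-A138V and a BP100-luciferase reporter were pinned with compounds (4-point, 1:5 series) and held 24 hrs at 37 deg C. Luminescence was read 10 min after detection reagent.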
Mito fusion yeast = mitochondrial division inhibition or fusion activation; Potency, µM (highest dose often 46.1 µM), without a hit: at the top dose growth rescue (activation), most hits filed as activators; S. cerevisiae fusion-defective mutant growth rescue, CellTiterGlo 48 h; actives 0.23% (n = 320,000); AID 485298; further: potency means the concentration at half of the fitted maximal effect; % of control where 0% means no effect; nearly all actives have a fitted effect of over 45% in size
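Growth-rescue viability read-out: after 48 h at the non-permissive 37C in glycerol/ethanol YPEG, yeast mitochondrial fusion mutants are measured by CellTiterGlo luminescence; compounds (23 nl pinned per well) restoring growth score as division inhibitors or fusion activators.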
Giardia kill = kills Giardia lamblia | Giardia lamblia trophozoite viability | activity change, % at 7.66 µM, hits read low | actives 0.15% (n = 340,000) | AID 540267; in the data active means activity change below about -80%; inconclusive means between about -30% and that limit;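 further: parasites exposed to compound for two days anaerobically before the ATP read; on the % scale 0 is the no-effect control and ±100 the full control effect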
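Luminescent ATP signal served as the viability read-out, measured 15-30 min after adding ATP detection reagent to trophozoites that had been incubated with compounds for 48 hrs at 37 deg C anaerobically at 100 cells/well.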
uPA surface inh = blocks generation of uPA at the cell surface | cell surface uPA generation assay, qHTS | Potency, µM (titrated, usually from 38.3 µM), for inactives: at the top dose activity change, negative = inhibition, most hits filed as inhibitors | actives 0.31% (n = 330,000); active means well fitted inhibition curve with a large enough effect; inconclusive means small, poorly fitted or top-dose-only effect; inactive means no such curve, though single readings can be large or run the other way; tested in mouse RAW 264.7 cells; further: potency means the concentration at half of the fitted maximal effect; on the % scale 0 is the no-effect control and ±100 the full control effect; nearly all actives have a fitted effect of over 55% in size
Numbers without * were called inactive; ! = not active in a repeat. An excerpt weighted towards active compounds, which were near 2.1% of everything screened. Unless noted, the call rests on the fitted dose curve; in most records, active means well fitted curve in the direction sought with a large enough effect; inconclusive means small, poorly fitted or top-dose-only effect, or another doubt; inactive means no such curve, though single readings can be large; an effect the other way counts as inactive or inconclusive.

`CC[n+]1ccccc1/C=C1\Sc2ccc(C)cc2N1C` gave ClpP mod 1%, B2AR arrestin 0%, p53 reactivation 2%, Mito fusion yeast 0%, Giardia kill 4 and uPA surface inh 7.1µM*.
Screening COc1ccc2c(c1)c1c(c(=O)n(-c3ccc(OC)c(OC)c3)c(=O)n1Cc1ccccc1F)n2C returned ClpP mod -16%.
Screening COc1ccc(/C=N\NC(=O)c2ccc(F)cc2)cc1COc1ccccc1C(N)=O returned ClpP mod -6%, B2AR arrestin -1%, p53 reactivation 0%, Mito fusion yeast 3%, Giardia kill -7 and uPA surface inh 0%.
`Cc1c(Cl)cccc1NC(=S)N1CCN(C(=O)C2CCCO2)CC1` (configuration not stated) gave ClpP mod 28µM*, B2AR arrestin 0%, p53 reactivation -6%, Mito fusion yeast -4%, Giardia kill -17 and uPA surface inh -1%.
CCCN1CNc2c(c(=O)[nH]c(=S)n2CCc2ccc(C)c(C)c2)C1 was read as ClpP mod -5% and Giardia kill -8.
For COc1ccc2[nH]c(=O)c(CN(CCO)C(=O)c3cccs3)cc2c1 the results were ClpP mod -29%, B2AR arrestin 0%, p53 reactivation -7%, Mito fusion yeast 2% and Giardia kill -6.
Cc1ccccc1NC(=O)CSc1cn(CC(=O)N2CCCCCC2)c2ccccc12 was read as ClpP mod 2%.
For O=C(NCc1cccc(F)c1)c1ccccc1NC(=O)c1nsc2ccccc12 the results were ClpP mod 28µM*.
`O=C(O)CCCN1C(=O)/C(=C\C(Cl)=C\c2ccccc2)SC1=S` gave ClpP mod 0%, B2AR arrestin -1%, p53 reactivation -13%, Mito fusion yeast -31%, Giardia kill 32 and uPA surface inh 5µM*.
`COc1ccc(OCC(=O)OCC(=O)NCc2ccco2)cc1` gave ClpP mod 28µM*, B2AR arrestin 0%, p53 reactivation 1%, Mito fusion yeast -3%, Giardia kill -16 and uPA surface inh 0%.
Cc1oncc1-c1cn2ccccc2n1 was read as ClpP mod 25µM*, B2AR arrestin -1%, p53 reactivation 5%, Mito fusion yeast -2%, Giardia kill -14 and uPA surface inh -1%.
Screening COc1ccc(-c2nc(CSCC(=O)NCCc3ccccc3)c(C)o2)cc1 returned ClpP mod 32µM*.
COc1ccc2c(COC(=O)c3n[nH]c4ccccc34)cc(=O)oc2c1 was read as ClpP mod 28µM*, B2AR arrestin 0%, p53 reactivation inconclusive, Mito fusion yeast 3%, Giardia kill -20 and uPA surface inh -3%.
For O=C(Nc1ccc(F)cc1)N(Cc1ccco1)Cc1cc2cc3c(cc2[nH]c1=O)OCO3 the results were ClpP mod 32µM*, B2AR arrestin 3%, p53 reactivation -12%, Mito fusion yeast 0%, Giardia kill -7 and uPA surface inh -7%.
`Cc1noc(C)c1C(=O)Nc1nc2ccc(S(C)(=O)=O)cc2s1` gave ClpP mod -6%, B2AR arrestin 0%, p53 reactivation -2%, Mito fusion yeast -6%, Giardia kill inconclusive and uPA surface inh 5µM*.
Screening CCOc1[nH]n(-c2ccccc2)c(=O)c1C=Nc1ccccc1 returned ClpP mod 2%, B2AR arrestin 0%, p53 reactivation 3%, Mito fusion yeast 2%, Giardia kill -4 and uPA surface inh 6.3µM*.
O=C(c1ccc(OCCN2CCCCC2)cc1)c1c(-c2ccc(O)cc2)sc2cc(O)ccc12 was read as ClpP mod 2%, B2AR arrestin 4%, p53 reactivation 4%, Mito fusion yeast 18µM*!, Giardia kill -10 and uPA surface inh -19%.
`CN(C)c1cccc(NC(=O)c2cccc3c(-c4ccc(F)c(F)c4)coc23)c1` gave ClpP mod 22µM*.
For CCOC(=O)c1[nH]cnc1C(=O)Nc1ccc(F)cc1 the results were ClpP mod -1%, B2AR arrestin 0%, p53 reactivation 4%, Mito fusion yeast 2%, Giardia kill 50 and uPA surface inh 1%.
`O=C(NCc1ccco1)c1ccc(COc2cccc3ccccc23)cc1` gave ClpP mod 11µM*, B2AR arrestin 4%, p53 reactivation 3%, Mito fusion yeast 4%, Giardia kill -9 and uPA surface inh 3%.
For CCOc1ccc(-n2c(=O)c3sc4ccccc4c3n(Cc3cccc(C)c3)c2=O)cc1 the results were ClpP mod -9%.
CCOC(=O)CC1(C)Oc2cc(Cl)ccc2N1S(=O)(=O)c1ccc(C)cc1 (configuration not stated) was read as ClpP mod -3%.
`Cc1ccc(S(=O)(=O)N(C)c2ccc(C(=O)Nc3ccccc3C(=O)N3CCOCC3)cc2)cc1` gave ClpP mod 18µM*, B2AR arrestin 0%, p53 reactivation -5%, Mito fusion yeast 5%, Giardia kill 16 and uPA surface inh 3%.
For CCOc1ccc(-c2nc(CSCC(=O)NCCN3CCOCC3)c(C)o2)cc1 the results were ClpP mod 32µM*, B2AR arrestin 0%, p53 reactivation -6%, Mito fusion yeast 3%, Giardia kill -1 and uPA surface inh -6%.
`COC(=O)C1=CN(CC2CCCO2)C=C(C(=O)OC)C1c1cccc(O)c1` (configuration not stated) gave B2AR arrestin 0%, p53 reactivation -1%, Mito fusion yeast 16%, Giardia kill 5 and uPA surface inh 5%.
For CC(=O)Nc1ccc(Nc2cc(-c3ccccc3)nc3ncnn23)cc1 the results were ClpP mod 1%, B2AR arrestin 0%, p53 reactivation -7%, Mito fusion yeast -3%, Giardia kill -10 and uPA surface inh -1%.
For COc1cc(C2c3c(oc4ccccc4c3=O)C(=O)N2c2nnc(C(C)C)s2)cc(OC)c1OC (configuration not stated) the results were ClpP mod 1%.
COCCCC1CCN(C(=O)c2cc(COc3ccc(C)nc3)on2)CC1 was read as ClpP mod 28µM*, B2AR arrestin 0%, p53 reactivation -30%, Mito fusion yeast -2%, Giardia kill 5 and uPA surface inh inconclusive.
